Screening data deposited in PubChem BioAssay by National Center for Advancing Translational Sciences (NCATS).
KinaseGlo FLuc: blocks Kinase-Glo luciferase, a counter-screen artifact; Potency, µM (series often up to 38.3 µM), inactives show top-dose activity change, negative = inhibition, most hits filed as inhibitors; Q27757; Kinase-Glo luciferase, ATP luminescence, 8 min; 200,000 compounds, 0.28% hits; AID 1379; further: on the % scale 0 is the no-effect control and ±100 the full control effect; nearly all actives have a fitted effect of over 60% in size
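Substrate mix (final 50 mM imidazole pH 7.2, 50 mM KCl, 7 mM MgCl2, 10 uM ATP, 0.01% Tween 20, 0.05% BSA) plus pin-tool compound, then Kinase-Glo detection mix; 8 min ambient, luminescence read.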
ELG1 genotoxic: induces genotoxicity in HEK293T cells with luciferase-tagged ELG1; HEK293T ELG1-luciferase reporter, luminescence, 16 h; Potency, µM (series often up to 46 µM), inactives show top-dose activity change, positive = activation, actives largely listed as activators; 330,000 compounds, 1.3% hits; further: % of control where 0% means no effect; nearly all actives have a fitted effect of over 60% in size
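16 hr compound incubation (37 °C, 5% CO2) of HEK293T cells carrying luciferase-tagged ELG1; luciferase then measured by ONE-Glo luminescence after 30 min at RT.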
SMN2 splice enh: SMN2 splice variant enhancement; Potency, µM (highest dose often 46.1 µM), without a hit: at the top dose activity change, positive = activation, actives largely listed as activators; 210,000 compounds, 2.8% hits; HEK293 SMN2-luciferase splicing reporter, luminescence, 30-36 h; further: % of control where 0% means no effect; nearly all actives have a fitted effect of over 55% in size
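HEK293 cells carry an SMN2 minigene-luciferase reporter in which exon 7 inclusion puts luciferase in frame. Cells were seeded at 2000 cells/well, attached for 10-12 hours, then exposed to compounds for 30-36 hours at 37C before ONE-Glo luminescence.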
FLuc counter: inhibits or activates purified firefly luciferase, miR-21 counter-screen. purified FLuc, Km substrates, luminescence inhibition. Potency, µM (top dose mostly 57.5 µM), for the others: at the top dose activity change, negative = inhibition, usual class: inhibitors. P08659. 360,000 compounds, 6.9% hits;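 further: plate controls were vehicle for no effect and reference inhibitor for full effect; nearly all actives have a fitted effect of over 55% in size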
Target sequence (P08659 whole entry, looked up): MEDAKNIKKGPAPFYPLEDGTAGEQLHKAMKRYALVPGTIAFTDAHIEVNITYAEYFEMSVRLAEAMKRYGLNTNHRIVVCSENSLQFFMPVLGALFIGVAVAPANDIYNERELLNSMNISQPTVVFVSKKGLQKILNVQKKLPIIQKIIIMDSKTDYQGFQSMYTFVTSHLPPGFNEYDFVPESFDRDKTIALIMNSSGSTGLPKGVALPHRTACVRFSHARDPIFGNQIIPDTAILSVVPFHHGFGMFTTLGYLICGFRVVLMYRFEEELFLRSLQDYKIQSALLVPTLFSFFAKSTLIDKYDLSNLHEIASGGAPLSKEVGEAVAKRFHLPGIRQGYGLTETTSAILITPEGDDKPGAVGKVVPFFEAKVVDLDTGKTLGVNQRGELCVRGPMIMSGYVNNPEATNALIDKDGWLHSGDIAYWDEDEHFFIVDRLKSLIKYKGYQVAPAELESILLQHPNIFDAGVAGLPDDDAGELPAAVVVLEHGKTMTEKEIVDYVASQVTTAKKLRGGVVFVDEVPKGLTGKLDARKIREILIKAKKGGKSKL
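Biochemical qHTS of compounds, final roughly 60 µM downward over six points, against 10 nM purified firefly luciferase using Km concentrations of substrates (10 uM D-luciferin, 10 uM ATP) in Tris acetate pH 7.5 buffer; luminescence output.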
NPC1 promoter act: activators of NPC1 promoter | Huh7 NPC1 promoter luciferase reporter, 24 h | Potency, µM (series often up to 9.22 µM), inactives show at the top dose activation, actives largely listed as activators | 320,000 compounds, 2.4% hits | AID 485313; further: % of control where 0% means no effect; nearly all actives have a fitted effect of over 60% in size
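Luciferase expression driven by the NPC1 promoter was measured in stably transfected Huh7 cells after a 24 h compound incubation, using a luciferase reagent and a luminescence read.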
Rab9 prom act: Rab9 promoter activation | 320,000 compounds, 2.8% hits | Huh7 Rab9 promoter-luciferase reporter, luminescence, 24 h | Potency, µM (highest dose often 9.22 µM), for inactives: at the highest dose activation, negative = inhibition, usual class: activators | AID 485297; further: % of control where 0% means no effect; nearly all actives have a fitted effect of over 60% in size
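Stable Rab9-luc Huh7, 1500 cells/well, 2 h settle; cmpd in DMSO, 24 h, 37 °C/5% CO2; luciferase reagent 10 min RT; luminescence.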
* marks the source's active call; other numbers are inactive results; ? = inconclusive; . = no result shown; [ ] = another dose, or the depositor's remark. A selection: hits, their analogues and other compounds. The true share with any hit is near 7.3%. The call rests on the fitted dose curve; in most records, active means well fitted curve in the direction sought with a large enough effect; inconclusive means small, poorly fitted or top-dose-only effect, or another doubt; inactive means no such curve, though single readings can be large; an effect the other way counts as inactive or inconclusive. Potency means the concentration at half of the fitted maximal effect.

SMILES	KinaseGlo FLuc	ELG1 genotoxic	SMN2 splice enh	FLuc counter	NPC1 promoter act	Rab9 prom act
Cc1ccc(-c2cc(C(=O)NN=C3CCCC3)c3ccccc3n2)cc1	-3%	3%	-12%	4.3µM*	0%	-4%
COC(=O)c1cc(OC)c(=O)c2c(OC)c(OC)ccc2c1	-1%	.	-4%	.	.	.
O=c1cc2[nH]c3ccccc3c(=O)n2nc1-c1ccccc1	-3%	13µM*	22%	19µM*	?	?
CC(=O)c1cc2c(=O)c3cc(C)ccc3oc2nc1C	?	10µM*	13µM*	8.5µM*	?	3.5µM*
O=C(Cc1ccccc1)Nc1ccc(-c2nnc(-c3ccco3)o2)cc1	1%	2%	1%	3%	0%	8%
COc1cccc(CN(C(=O)c2ccc(C(C)(C)C)cc2)C2CCS(=O)(=O)C2)c1 (stereo not given)	.	.	-3%	-1%	.	.
Cn1cnnc1SCC(=O)Nc1ccc(N2CCCCC2)cc1	.	8%	.	13µM*	17%	15%
Cc1ccccc1NC(=O)CN1C(=O)S/C(=C\c2ccc(-c3cccc(C(=O)O)c3C)o2)C1=O	2%	9%	11µM*	?	14%	0%[1.84 µM]
CCOC(=O)COc1ccc(/C=C2/C(=O)NN(c3ccc(F)cc3)C2=O)cc1OC	.	8%	.	?	-3%	0%
CC1CCN(S(=O)(=O)c2cc(C(=O)Nc3ccc(Br)cc3F)n(C)c2)CC1	.	.	.	-4%	.	.
Cc1cccc(-c2nc3c4ccccc4nc(N4CCN(c5cc(C)ccc5C)CC4)n3n2)c1	.	.	2%	2%	.	.
COc1ccc(C(=O)COC(=O)c2ccccc2O)c(OC)c1	.	?	.	6µM*	?	3.5µM*
O=C(/C=C\Nc1ccc2c(c1)OCO2)c1cccs1	13µM*	1µM*	.	0.12µM*	1.4µM*	0.56µM*
COC(=O)c1cccnc1-n1c(=O)c2cccnc2n(CC(=O)Nc2ccccc2F)c1=O	.	.	-4%	-2%	.	.
CC(C)CSc1nsc(N)n1	-3%	16µM*	20%	?	?	?
O=C1c2ccccc2C(=O)N1CCCCN(C(=O)c1ccco1)c1ccc(Cl)cc1	2%	-19%	-6%	3%	5%	2%
O=C(N/N=C/c1cccc(C(F)(F)F)c1)c1ccccc1O	-2%	3%	-9%	6.7µM*	18%	15%
COc1ccccc1C(=O)N/N=C/c1cnc2ccccc2n1	-3%	?	16µM*	?	?	?
O=c1c2ccccc2nc(COc2ccccc2)n1/N=C/c1ccc(O)c(O)c1	.	-6%	.	27µM*	-6%	-20%
O=C(O/N=C(/c1ccccc1)c1ccncc1)c1ccc(F)cc1	1%	-3%	-20%	-5%	-5%	-2%
Cn1c(SCc2c(F)cccc2Cl)nnc1-c1cccs1	-2%	13µM*	20µM*	15µM*	?	2.2µM*
COCCCNC(=O)C(=O)NCC(c1ccc2c(c1)OCO2)N1CCOCC1 (stereo not given)	.	.	.	0%	.	.
COC(=O)N/N=C\c1ccc(OC(=O)c2ccco2)cc1	?	-1%	-43%	?	4%	-2%
Cc1cc(C)nc(Nc2n[nH]c(COc3ccccc3)n2)n1	-3%	0%	-14%	3%	?	?
CCOc1ccc(S(=O)(=O)NCCc2c(C)[nH]c3c(Cl)cccc23)cc1C	.	.	-11%	2%	.	.
SMILES	KinaseGlo FLuc	ELG1 genotoxic	SMN2 splice enh	FLuc counter	NPC1 promoter act	Rab9 prom act
CCc1ccc(OCC(=O)N(Cc2ccc(C)o2)C2CCS(=O)(=O)C2)cc1 (stereo not given)	.	.	16%	6%	.	.
COc1ccc(C2C(C(=O)Nc3ccc(C)cc3C)=C(C)Nc3nc4ccccc4n32)c(OC)c1 (stereo not given)	.	.	-21%	3%	.	.
COc1ccc(C(=O)Nc2cccc(C(=O)N/N=C/c3ccc(OC)cc3OC)c2)cc1	.	1%	.	1.9µM*	?	4µM*
COc1ccccc1NC(=O)CSc1oc(-c2ccccc2)nc1S(=O)(=O)c1ccc(C)cc1	.	.	-9%	1%	.	.
Cc1ccc(N/N=C/c2ccc3c(c2)OCCO3)cc1Cl	-2%	?	20µM*	24µM*	12%	4%
O=C(Nc1ccc(CN2CCOCC2)cc1)c1ccc(-c2cccc(Cl)c2)o1	-7%	-16%	-79%	17µM*	-4%	.
Cc1cc(C)c2c(N)c(C(=O)NN)sc2n1	.	8%	.	-15%	1%	-3%
